The list is not random: actives were taken first. Their share in the collection is about 2.8%.
HTT cytoprotect: Huntington cell model cytoprotection by ATP luminescence; PC12 HTT-Q103 induced, cytoprotection, ATP luminescence, 40 h; Potency, µM (highest dose often 56.4 µM), hits mostly activators; 230,000 tested, 0.14% active; AID 1471; further: nearly all actives have a fitted effect of over 45% in size
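Stable PC12 Q103-GFP cells in serum-supplemented, phenol red-free DMEM; induction by tebufenozide at 100 nM final; compound dose series; cell viability quantified luminescently from ATP.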
S2 tox: cell viability loss in ATXN counter-screen. 400,000 tested, 0.49% active. Potency, µM (series often up to 56.7 µM), hits mostly cytotoxic. S2 cells (HEK-293 line with an ATXN2-luciferase reporter) viability, CellTiter-Fluor protease fluorescence, 24 h. AID 651635; further: nearly all actives have a fitted effect of over 40% in size
HttQ103 aggreg: inhibitors of mutant huntingtin aggregate formation in PC12 cells. PC12 HttQ103-GFP aggregates, Acumen cytometry, 40 h. Potency, µM (series often up to 46.1 µM), usual class: inhibitors. 220,000 tested, 1.1% active. AID 1688; further: nearly all actives have a fitted effect of over 60% in size
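Aggregate formation scored by laser-scanning cytometer (488 excitation, 500–530 emission) in lysed PC12 cells expressing Q103-GFP after 100 nM tebufenozide induction; library tested in dose series, with ATPLite reagent added in the multiplex.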
ATXN2 expr inh: reduces ATXN2 reporter expression in HEK-293 cells; HEK-293 ATXN2-luciferase reporter, luminescence, 24 h; 360,000 tested, 0.72% active; Potency, µM (series often up to 57 µM), actives largely listed as inhibitors; further: nearly all actives have a fitted effect of over 55% in size
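qHTS (up to 57 uM final) was run with 24 h compound exposure of reporter cells at 37 °C. Each well was multiplexed: SteadyGlo luminescence measured ATXN2-luciferase expression after a fluorogenic Gly-Phe-AFC viability readout (25 uM final).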
TGFb SMAD3 inh: inhibitors of TGF-b signaling | HepG2 CAGA-GFP TGF-b/SMAD3 reporter, GFP fluorescence, 18 h; TGF-beta stimulated, 500 pg/mL final | Potency, µM (top dose mostly 46.1 µM), most hits filed as inhibitors | 410,000 tested, 1.2% active | AID 588855; further: nearly all actives have a fitted effect of over 65% in size
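Smad-responsive CAGA-GFP expression was quantified in HEPG2 cells exposed to compounds and 500 pg/mL final TGF-beta for 18 h at 37 degrees C; unstimulated wells defined full inhibition.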
HepG2 tox-1: kills HepG2 cells in TGF-b inhibitor counter-screen; HepG2 CAGA-GFP viability, ATP luminescence, 18 h; Potency, µM (top dose mostly 46.1 µM), actives largely listed as cytotoxic; 410,000 tested, 0.76% active
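HepG2 CAGA-GFP cells (1000/well, DMEM with 1% FBS) received compound, then TGF-beta at 500 pg/mL final, and were incubated 18 hours at 37 degrees C. Viability was read by CellTiter-Glo luminescence. Media-only wells were set as complete cell-killing and DMSO as no toxicity.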
TGFb confirm: confirmation of TGF-b signaling inhibitors in HepG2 reporter cells | shares compounds with TGFb SMAD3 inh | HepG2 CAGA-GFP TGF-b reporter, GFP fluorescence, 18 h; cells stimulated with TGF-beta, 500 pg/mL | Potency, µM (titrated, usually from 46.1 µM), actives largely listed as inhibitors | 1,600 tested, 63% active; further: nearly all actives have a fitted effect of over 65% in size
HepG2 tox-2: toxic to HepG2 cells in TGF-b counterscreen; Potency, µM (top dose mostly 46.1 µM), actives largely listed as inhibitors; HepG2 CAGA-GFP viability, ATP luminescence, 18 h; cells stimulated with TGF-beta, 500 pg/mL; AID 720535; shares compounds with TGFb SMAD3 inh; 1,600 tested, 27% active; further: nearly all actives have a fitted effect of over 70% in size
CCL64 TGFb inh: blocks TGF-b signaling in CCL64 reporter cells. shares compounds with TGFb SMAD3 inh. CCL64 CAGA-GFP reporter, TGF-b stimulated, GFP fluorescence, 18 h. Potency, µM (top dose mostly 46.1 µM), usual class: inhibitors. 1,600 tested, 41% active. AID 720536; further: nearly all actives have a fitted effect of over 65% in size
TGFb COP inh: blocks TGF-b signaling in HepG2 COP reporter. HepG2 COP-GFP TGF-b reporter, GFP fluorescence, 18 h; cells stimulated by added recombinant TGF-beta. 1,600 tested, 3% active. shares compounds with TGFb SMAD3 inh. Potency, µM (top dose mostly 46.1 µM), actives largely listed as inhibitors; further: nearly all actives have a fitted effect of over 70% in size
Numbers stand for hits; i = inactive; ? = inconclusive; nt = not tested or not shown; [ ] = dose if it differs, or a comment. The call rests on the fitted dose curve; in most records, active means well fitted curve in the direction sought with a large enough effect; inconclusive means small, poorly fitted or top-dose-only effect, or another doubt; inactive means no such curve, though single readings can be large; an effect the other way counts as inactive or inconclusive.

SMILES	HTT cytoprotect	S2 tox	HttQ103 aggreg	ATXN2 expr inh	TGFb SMAD3 inh	HepG2 tox-1	TGFb confirm	HepG2 tox-2	CCL64 TGFb inh	TGFb COP inh
CO[C@@H]1COC(=O)C/C=C\[C@@H](C)COC(=O)[C@H](Cc2ccccc2)NC(=O)C/C=C\[C@H]1C	i[10 µM]	nt	nt	nt	nt	nt	nt	nt	nt	nt
COC(=O)c1c(OCCN2CCCCC2)cc(=O)n2c1CCN(Cc1cccc3nccnc13)CC2	nt	i	nt	nt	nt	nt	nt	nt	nt	nt
CCOC(=O)N1CCN(/[N+]([O-])=N/OCOC)CC1	nt	nt	nt	nt	i	i	nt	nt	nt	nt
c1ccc(-c2nc(-c3cccc4ccccc34)c(Nc3ccc4ccccc4c3)o2)cc1	i	nt	nt	nt	nt	nt	nt	nt	nt	nt
CC1Sc2ccc(S(=O)(=O)N3CCC(C(=O)Nc4ccc(Cl)cc4)CC3)cc2NC1=O (stereo unspecified)	nt	?	nt	nt	20µM	i	5.17µM	?	?	i
Cc1ccc(S(=O)(=O)Nc2nc(-c3ccccc3)cs2)cc1	nt	i	nt	i	i	i	nt	nt	nt	nt
CNC(=S)N/N=C/C1=CCC2CC1C2(C)C (stereo unspecified)	i[10 µM]	i	i	i	1.1µM	i	?	i	?	i
CC[C@]12c3[nH]c4cc(-c5ccco5)ccc4c3CCN1C(=O)[C@@H](CC(=O)NCc1cccc(C(F)(F)F)c1)C[C@@H]2C(=O)N1CCN(C(=O)C2CC2)CC1	nt	?	nt	?	10µM	i	14.6µM	?	?	i
Nc1ncnc2c1[nH]c(=S)n2C1OC(CO)C(O)C1O (stereo unspecified)	nt	nt	nt	nt	i	i	nt	nt	nt	nt
Cc1ccc(N(C)C(=O)N2CCN(S(=O)(=O)c3ccc(C)cc3)CC2)cc1	i	i	i	i	i	i	nt	nt	nt	nt
O=C(N/N=C\c1ccc(Cl)s1)c1ccc(Cn2cccn2)o1	i[10 µM]	i	i	i	i	i	nt	nt	nt	nt
O=[N+]([O-])c1cc(Cl)ccc1N1CCN(c2ccccc2O)CC1	i	?	i	i	7.08µM	i	?	i	i	i
CCc1cc(C(=O)NNC(=S)NC2CCCCC2)cs1	nt	?	nt	i	i	i	nt	nt	nt	nt
O=[N+]([O-])c1c(Nc2ccc(O)cc2)cc(Cl)c2nonc12	nt	nt	nt	nt	2.82µM	5.01µM	3.26µM	3.66µM	2.91µM	4.61µM
O=C(c1ccc2c(c1)CCN2S(=O)(=O)c1ccccc1)N1CCN(c2cccc(Cl)c2)CC1	nt	i	nt	i	i	i	nt	nt	nt	nt
O=C1CS(=O)(=O)N(Cc2ccccc2F)c2ccc(Br)cc21	nt	i	nt	i	13µM	i	?	?	?	i
CCN(CC)CCn1c2ccccc2c2cnc(N=CN(C)C)c(C#N)c21	i	i	i	?	i	i	nt	nt	nt	nt
O=C(Nc1cccc(-n2cnnn2)c1)c1cc(Cl)ccc1Cl	nt	i	nt	i	15.8µM	i	?	?	i	i
CCOc1ccc(CNC(=O)c2ccc(-c3nc(CSc4ccc(C)cc4)c(C)o3)cc2)cc1	nt	i	nt	i	i	i	nt	nt	nt	nt
COc1cccc(-c2cnc3c(NC=O)cc(-c4cccc(NC(C)=O)c4)cn23)c1	nt	i	nt	i	7.1µM	i	5.8µM	?	15µM	i
Cc1ccc(NC(=O)c2cc(S(=O)(=O)NCCC3=CCCCC3)ccc2F)cc1	?	?	i	i	11.2µM	i	18.4µM	?	25.9µM	i
CCN1C(=O)CC(N2CCN(c3ccc(Cl)cc3)CC2)C1=O (stereo unspecified)	i	i	i	i	i	i	nt	nt	nt	nt
C[C@]12c3[nH]c4cc(-c5ccco5)ccc4c3CCN1C(=O)[C@@H](CC(=O)NCc1cccc(C(F)(F)F)c1)C[C@@H]2C(=O)N1CCCCC1	nt	?	nt	?	7.94µM	i	16.4µM	?	?	i
COc1ccccc1N1CCN(C(=O)c2ccc3c(Cl)c4c(nc3c2)CCCC4)CC1	nt	?	i	i	11µM	i	6.5µM	?	18µM	i
CCC(=O)Nc1cccc(C(=O)/C=C/c2cc(Br)ccc2OC)c1	i	18µM	?	16µM	3.5µM	11µM	3.7µM	7.3µM	3.7µM	?
SMILES	HTT cytoprotect	S2 tox	HttQ103 aggreg	ATXN2 expr inh	TGFb SMAD3 inh	HepG2 tox-1	TGFb confirm	HepG2 tox-2	CCL64 TGFb inh	TGFb COP inh
COc1cc(=O)n2c(c1C(=O)NCc1ccco1)CCN(C(=O)c1c(F)ccc(F)c1F)CC2	nt	i	nt	nt	nt	nt	nt	nt	nt	nt
CCNc1ncc2nc(-c3cccs3)c(=O)n(Cc3ccc(F)cc3)c2n1	i	nt	nt	nt	nt	nt	nt	nt	nt	nt
COc1cccc(-c2cnc3c(NC=O)cc(-c4ccc(S(C)(=O)=O)cc4)cn23)c1	nt	i	nt	i	1.8µM	i	4.6µM	i	2.1µM	i
O=C1C(Nc2ccccc2)=C(NS(=O)(=O)c2ccccc2)C(=O)c2ccccc21	nt	i	i	i	6.31µM	i	?	i	i	i
O=C(Cc1cccs1)Nc1nc2c(ccc3ccccc32)s1	i	i	i	i	14.1µM	i	16.4µM	i	?	i
Cc1cccc(C)c1C(O)c1ncc(-c2ccc(Cl)cc2)[nH]1 (stereo unspecified)	nt	i	nt	i	i	i	nt	nt	nt	nt
Cc1nc2c(o1)C(=O)c1ccccc1C2=Nc1ccccc1	nt	nt	nt	28.2µM	1.26µM	1.41µM	3.66µM	4.11µM	5.8µM	4.11µM
CS(=O)(=O)Nc1c(O)ccc2c1CCCC2C1=NCCN1 (stereo unspecified)	i	nt	nt	nt	nt	nt	nt	nt	nt	nt
C=C(C)C(=O)OCC(O)CO (stereo unspecified)	nt	i	nt	i	nt	nt	nt	nt	nt	nt
CC(C)(C)C(=O)/C(=C/c1ccc(Cl)cc1)n1cncn1	nt	10µM	nt	nt	10µM	i	21µM	?	?	i
CC(=O)N(Cc1ccc(F)cc1)C1=C(NCc2ccccc2)C(=O)c2ccccc2C1=O	i	22.4µM	8.91µM	11.2µM	6.31µM	3.16µM	7.31µM	3.66µM	3.66µM	?
CCCCCC[n+]1ccccc1/C=C/c1ccc(N(C)C)cc1	nt	nt	nt	?	i	i	nt	nt	nt	nt

Screens (PubChem BioAssay)
